Compound activity (PubChem BioAssay)
Hits are enriched below; roughly 3.5% of the tested compounds scored in any of these assays.
UGM FP inh: blocks M. tuberculosis UGM enzyme. inhibition, % at 10 µM. 320,000 compounds, 0.06% hits. purified UGM, fluorescence polarization probe displacement. P9WIQ1; in the data active = inhibition above about 10%, passing the limit was not always enough
Target sequence (P9WIQ1 whole entry, looked up): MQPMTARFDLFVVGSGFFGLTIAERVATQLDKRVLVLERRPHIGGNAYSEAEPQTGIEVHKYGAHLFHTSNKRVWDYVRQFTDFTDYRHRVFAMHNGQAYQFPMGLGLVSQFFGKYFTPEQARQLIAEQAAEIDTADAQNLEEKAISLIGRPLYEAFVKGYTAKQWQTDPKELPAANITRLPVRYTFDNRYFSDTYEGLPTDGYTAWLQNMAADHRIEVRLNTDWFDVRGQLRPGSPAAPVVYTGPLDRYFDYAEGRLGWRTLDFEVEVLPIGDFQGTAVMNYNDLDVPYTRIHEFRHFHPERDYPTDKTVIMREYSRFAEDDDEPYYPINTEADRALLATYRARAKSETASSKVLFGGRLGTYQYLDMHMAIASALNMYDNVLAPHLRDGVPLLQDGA
Rv3671c inh: Rv3671c (M. tuberculosis) protease inhibition. inhibition, % at 5.96 µM. 320,000 compounds, 0.048% hits. P9WHR9. AID 2606; in the data active = inhibition above about 38%;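 also: extracellular domain of Rv3671c used as enzyme; 0% = enzyme with DMSO and 100% = no enzyme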
FBA Mtb inh: Mtb fructose-bisphosphate aldolase inhibition. 360,000 compounds, 2.3% hits. P9WQA3. AID 588726. inhibition, % at 1 µM. purified M. tuberculosis FBA, fluorescence read-out;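 also: 0% = vehicle and 100% = reference inhibitor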
Mtb hypoxia inh: inhibitors of hypoxia-regulated fluorescent reporter in Mycobacterium tuberculosis | M. tuberculosis hypoxia-regulated fluorescent reporter, fluorescence | 300,000 compounds, 0.1% hits | fluorescence inhibition, % (test concentration not listed); in the data active = fluorescence inhibition mostly above about 23%, no sharp cut-off; inactive = mostly below about 17%
GDH-TPI counter-1: inhibits GDH-TPI coupling enzymes, artifact for Mtb FBA screen | inhibition, % at 4.8 µM | GDH-TPI coupled enzyme counterscreen, NADH absorbance | 360,000 compounds, 1.2% hits; in the data active = inhibition above about 30%;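 also: 0% = DMSO wells and 100% = wells lacking the enzyme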
FadD28 FP inh: inhibitors of Mycobacterium tuberculosis FadD28 bisubstrate binding | FadD28 bisubstrate probe binding, fluorescence polarization | inhibition, % at 12.5 µM | 360,000 compounds, 0.22% hits; in the data active = inhibition above about 8.5%, passing the limit was not always enough
Mtb FBA inh conf: Mtb FBA inhibition, confirmed. shares compounds with FBA Mtb inh. purified M. tuberculosis FBA, fluorescence read-out. inhibition, % at 1 µM. 5,600 compounds, 78% hits. AID 651616;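 also: 0% = vehicle wells and 100% = reference inhibitor wells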
GDH-TPI counter-2: counter-screen for M. tuberculosis FBA inhibitors: GDH-TPI coupled enzyme inhibition. shares compounds with FBA Mtb inh. GDH-TPI coupled enzyme counterscreen, fluorescence. inhibition, % at 1 µM. 5,600 compounds, 81% hits; in the data active = inhibition above about 10%
GDH-TPI DR: GDH-TPI dose response counter-screen for Mtb FBA; shares compounds with FBA Mtb inh; GDH-TPI coupled enzyme assay, fluorescence, artifact counterscreen; IC50, µM; 170 compounds, 79% hits; call rule not given here
* marks the source's active call; other numbers are inactive results; · = no result shown; + = active, no number. Rule as the data show it, unless noted: active = inhibition above about 27%; inactive = the rest.

SMILES	UGM FP inh	Rv3671c inh	FBA Mtb inh	Mtb hypoxia inh	GDH-TPI counter-1	FadD28 FP inh	Mtb FBA inh conf	GDH-TPI counter-2	others
CC(C)C(=O)Nc1ccc(C(=O)NNC(=S)NC(=O)c2ccccc2[N+](=O)[O-])cc1	0	4	0	6	9	-1	·	·
CCOC(=O)C1C2COc3ccc(Cl)cc3C2N2C(=O)c3cc(F)c(F)cc3NC(=O)[C@@]12C (some centres undefined)	·	·	·	-3	·	·	·	·
Nc1cc2nn(-c3ccccc3)nc2cc1Cl	·	·	36*	7	8	-1	109*	88*
Cc1ccc(C=NNC(=O)c2cc3c(ccc4ccccc43)o2)cc1[N+](=O)[O-]	·	·	·	4	·	·	·	·
COc1ccc(Cn2c(N)c(C(=O)NCc3ccco3)c3nc4ccccc4nc32)cc1	-3	-50	61*	1	6	-8	190*	158*
O=c1cc(CN2CC=C(c3ccccc3)CC2)c2c(ccc3ccccc32)o1	1	-9	94*	6	13	-3	114*	100*
Oc1ccc(C=Nn2cc(-c3ccccc3)[nH]c2=S)cc1	·	·	·	13	·	·	·	·
c1ccc(-c2cn3c(n2)-c2ccccc2C3)cc1	0	-6	48*	8	-1	-3	132*	106*
CCCc1cc(NCc2ccccn2)n2c(nc3ccccc32)c1C#N	4	2	50*	0	4	-4	86*	68*
Cc1ccc2nc(C)c(C(=O)NN=Cc3cccs3)cc2c1	·	·	·	17	·	·	·	·
CCCCCCOc1ccc(N2C(=O)CC(S/C(N)=N/N=C(C)c3cccs3)C2=O)cc1 (centres undefined)	·	·	·	10	·	·	·	·
CCC(CC)C(=O)Nc1cccc(C(C)=NNC(=O)c2ccccc2Cl)c1	·	·	·	11	·	·	·	·
O=C(/C=C/c1cccc(F)c1)Nc1ccc(S(=O)(=O)Nc2ncccn2)cc1	-2	-19	93*	24	29	-3	29*	4	GDH-TPI DR=>10
CCOC(=O)CSC1=Nc2ccccc2C2=NC(CC(=O)NCc3ccccc3)C(=O)N12 (centres undefined)	2	6	29*	3	8	-3	103*	102*
Cc1cccc(NC(=O)NC(C)C(=O)O)c1 (centres undefined)	·	·	·	5	·	·	·	·
CC(C)Cc1nc2oc3c(NCC(C)O)ncnc3c2c2c1CCCC2 (centres undefined)	3	-6	60*	3	-2	-7	+	+
COc1ccc(-c2oc3ncnc(N)c3c2-c2ccccc2)cc1	-2	-3	27*	13	5	-4	5	-2
Cc1cc(OC(C)C(=O)NCc2ccncc2)c2c(C)cc(=O)oc2c1 (centres undefined)	-2	-4	84*	0	8	0	169*	159*
O=C(Nc1ccc2oc(-c3ccccc3F)nc2c1)c1ccccc1F	3	-8	3	-3	2	0	·	·
COc1cccc2[nH]c3c(Cl)ncnc3c12	0	8	41*	11	11	0	163*	144*
COc1ccc(CN(C(CO)CC(C)C)S(=O)(=O)N(Cc2ccccc2)C(CO)CC(C)C)cc1 (centres undefined)	·	·	·	7	·	·	·	·
COC(=O)CNC(=O)COC(=O)c1cc(Cl)cc(Cl)c1N	0	4	110*	2	-3	-1	+	+
COc1ccc(-c2ccnc3cc(C(=O)O)nn23)cc1	1	4	36*	7	14	-3	0	-6
Cc1cc(OCC(=O)N[C@@H](Cc2c[nH]c3ccccc23)C(=O)O)c2c(C)c(C)c(=O)oc2c1	1	1	2	·	10	-1	·	·
Cc1ccc2nc(-c3ccccc3)cn2c1	-1	-4	37*	8	-5	-4	99*	88*
SMILES	UGM FP inh	Rv3671c inh	FBA Mtb inh	Mtb hypoxia inh	GDH-TPI counter-1	FadD28 FP inh	Mtb FBA inh conf	GDH-TPI counter-2	others
CCCC(=O)Nc1nnc(/C=C/c2ccc(OC)cc2)s1	-3	-3	11	-8	22	-4	·	·
C=C1C2CCC3C(OC(C)=O)[C@@]2(CC(O)[C@@]2(O)C1CC(O)C2(C)C)C[C@@]3(C)O (some centres undefined)	·	·	·	1	·	·	·	·
O=S(=O)(NCc1ccc(F)cc1)c1ccc(-c2cnc(C3CC3)o2)cc1	3	-7	29*	-8	15	0	19	16*
CCc1cc(=O)oc2cc(C)cc(OC(C)C(=O)NC3CC(C)(C)NC(C)(C)C3)c12 (centres undefined)	2	-3	72*	8	13	-2	49*	42*
Nc1nonc1-n1nnc(C(=O)NN=Cc2ccccc2F)c1CN1CCc2ccccc21	·	·	·	-5	·	·	·	·
COc1ccc(NC(=O)NCCc2ccc(Cl)cc2)cc1OC	-4	1	2	17	-5	-1	·	·
CCN(C(=O)COC(=O)c1cc(-c2cccs2)nc2ccccc12)C1CCS(=O)(=O)C1 (centres undefined)	-2	-2	72*	-8	16	-6	45*	45*
CC(=NNC(=S)Nc1ccc(C)cc1)c1cccc(N)c1	·	·	·	3	·	·	·	·
O=C(CN1C(=O)NC2NC(=O)NC21)NN=Cc1ccccc1F (centres undefined)	·	·	·	8	·	·	·	·
COC1C=CC23c4cc5c(cc4CO[C@]2(O)CN(C)C3C1)OCO5 (some centres undefined)	·	·	·	19	·	·	·	·
O=C(NCCCN1CCOCC1)c1cc(-c2ccco2)nc2ccccc12	2	8	89*	2	16	-2	115*	75*
COc1ccc2[nH]c(C(=O)NCCN3CCCCC3)cc2c1	-1	-1	·	-11	·	·	·	·
COc1cc2[nH]c3c(N4CCN(c5ccccn5)CC4)ncnc3c2cc1OC	-1	-5	29*	6	0	9.1*	-5	-7
C=C(Cl)COc1ccc2c(CC)cc(=O)oc2c1	1	-1	28*	13	8	-6	+	+
CCN(CC)CCCN(Cc1cc2cc3c(cc2[nH]c1=O)OCO3)C(=S)NCc1ccco1	0	0	24	6	12	-2	·	·
CC(C)c1ccc(OCCCCN2CCCCC2)cc1	1	0	98*	11	-1	-2	130*	106*
CC(C)(O)[C@H](O)COc1c2occc2cc2ccc(=O)oc12	3	-3	5	·	8	1	·	·
Nc1cc(Cl)ccc1C(=O)OCC(=O)NC1CCCCCCC1	2	-5	27*	9	7	0	73*	56*
COc1ccc(-c2nc3c4ccccc4ccn3c2CN2CCOCC2)cc1OC	0	-6	37*	9	13	0	74*	51*
COc1ccc2cc(C(N)=O)c(=Nc3ccccc3)oc2c1	0	-20	36*	11	13	1	10	-5	GDH-TPI DR=>10
CCOC(=O)C(C#N)=NNc1ccc(S(=O)(=O)Nc2cc(OC)nc(OC)n2)cc1	·	·	·	3	·	·	·	·
